Results on 26 molecules are retold here after PubChem BioAssay AID1645856 (Buhrlage Lab, Dana-Farber Cancer Institute and Novartis …, 2021).

The whole screen tested about 47,000 compounds, of which about 510 (1.1%) were called active. The entries come from a sample that favours actives as a whole. A number with no mark means an inactive call. No stated cut-off is given here; in the data, active means inhibition above about 30%; inactive means the rest.

For this test, the target named is Ubiquitin carboxyl-terminal hydrolase 10 (Homo sapiens) (UniProt Q14694). As to the kind of experiment: inhibitors of human USP10 deubiquitinase (AID 1645856). Conditions: purified USP10, Ub-rhodamine fluorescence, 60 min; at 20 µM; active compounds read high.
Ubiquitin carboxyl-terminal hydrolase 10 (Homo sapiens), sequence (Q14694 whole entry, looked up): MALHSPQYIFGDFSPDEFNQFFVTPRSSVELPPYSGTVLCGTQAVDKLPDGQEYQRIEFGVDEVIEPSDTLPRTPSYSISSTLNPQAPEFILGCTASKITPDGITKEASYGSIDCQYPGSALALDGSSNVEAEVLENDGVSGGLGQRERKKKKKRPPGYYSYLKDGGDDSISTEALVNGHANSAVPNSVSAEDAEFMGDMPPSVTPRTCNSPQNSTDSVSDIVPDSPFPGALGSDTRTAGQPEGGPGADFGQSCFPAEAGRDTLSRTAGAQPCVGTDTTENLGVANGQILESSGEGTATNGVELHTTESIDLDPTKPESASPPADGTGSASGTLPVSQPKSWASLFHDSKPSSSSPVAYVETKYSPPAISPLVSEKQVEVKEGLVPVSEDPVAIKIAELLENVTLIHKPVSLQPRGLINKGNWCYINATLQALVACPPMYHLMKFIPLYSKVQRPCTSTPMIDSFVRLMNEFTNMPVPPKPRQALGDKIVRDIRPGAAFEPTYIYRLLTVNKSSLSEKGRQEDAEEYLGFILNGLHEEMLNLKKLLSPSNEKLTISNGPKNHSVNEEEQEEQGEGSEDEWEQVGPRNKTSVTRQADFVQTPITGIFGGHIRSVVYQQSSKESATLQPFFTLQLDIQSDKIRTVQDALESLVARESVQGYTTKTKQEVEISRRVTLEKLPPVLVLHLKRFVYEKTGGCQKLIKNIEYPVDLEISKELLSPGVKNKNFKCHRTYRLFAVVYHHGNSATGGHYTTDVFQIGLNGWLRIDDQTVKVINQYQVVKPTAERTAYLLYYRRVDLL
One may read the inhibition as the drop in the measured response relative to a control, in per cent. `CC(C)n1c(C2CCN(C(=O)Nc3ccc4c(c3)CCC4)C2)nc2ccncc21` (stereo unspecified): the inhibition was 2.17%.
The same measure for `Cc1ccc(S(=O)(=O)N2CCCC(c3nc(-c4ccc(=O)[nH]c4)no3)C2)cc1` (stereo unspecified): 0.0273%; for `COc1ccc(/C=C(\C(=O)N(C)C2CCCCC2)n2ccccc2=O)cc1`: -1.04%.
To `O=C(COc1ccc2ccccc2c1)NCc1nnnn1-c1ccc(Cl)cc1` belongs 6.45%; to `CCOc1ccccc1NC(=O)Cc1cccs1`, 1.12%; to `O=C1NCCCn2cc(S(=O)(=O)NCc3ccc4c(c3)OCO4)cc21`, -0.173%.
`O=C(Nc1ccc(Cl)cc1F)c1cc(-c2ccccn2)n[nH]1`: the inhibition is 10.2%.
To `Cc1nn(-c2cccc(Cl)c2)c2c1C(C(=O)c1ccc3c(c1)OCCO3)CC(=O)N2` (stereo unspecified) belongs -1.54%.
The same measure for `CC(C)Cn1cnc2nc(CSc3ccccc3NC(=O)Nc3ccccc3)cc(=O)n21`: 2.5%; for `Cc1ccc(Cn2cc(-c3noc(-c4ccccn4)n3)nn2)cc1`: 7.3%; for `COc1ccc(-c2cc(C(=O)Nc3ncc(C)s3)c3ccccc3n2)cc1OC`: -3.26%.
The same measure for `COc1cccc(C2c3[nH]c4ccccc4c3C[C@@H]3C(=O)N(CC4CCCO4)CC(=O)N23)c1` (stereo partly specified): -6.67%.
In the case of `COc1cc(Cl)c(C)cc1Nc1ncnc2sccc12`, the inhibition was -4.4%.
To `COc1ccc(NS(=O)(=O)c2cc(NC(=O)CC(=O)c3ccc([N+](=O)[O-])cc3)ccc2C)cc1` belongs 43.8% (active); to `Cc1ccc(CC(=O)Nc2nnc(C3CC(=O)N(c4ccc(C)c(C)c4)C3)s2)cc1` (stereo unspecified), 15.3%.
To `O=C(COC(=O)C(Cc1c[nH]c2ccccc12)NC(=O)c1ccccc1Cl)c1ccccc1F` (stereo unspecified) belongs 6.57%; to `COc1ccc(C(=O)Cn2nc(C)cc2C)cc1`, -2.02%; to `COc1ccc(C2CC(=O)c3cnc(NCC4CCCO4)nc3C2)cc1` (stereo unspecified), -0.196%.
The same measure for `CCN1CCN(Cc2nc(-c3ccc(N4CCCCC4)nc3)no2)CC1`: 0.502%; for `CN1Cc2cccc(C(=O)N(C)c3nc4c(s3)CCc3occc3-4)c2C1=O`: -0.411%; for `O=C(COC(=O)c1ccc(F)cc1)NC1CCCc2ccccc21` (stereo unspecified): -2.88%.
Take `Cc1cc2nc(N3CCOCC3)n(CC(=O)Nc3ccccc3F)c(=O)c2n1C`: the inhibition is -1.21%.
In the case of `Cc1cccc(NS(=O)(=O)c2ccc3nnc(C)n3c2)c1`, the inhibition was -2.24%.
To `Cc1ccc(Nc2nc(NCC(=O)Nc3cc(C)ccc3C)nc(Nc3ccc(C)cc3)n2)cc1` belongs 37% (active).
The same measure for `O=C(NC1CCCC1)c1ccc(N2CCOc3ccccc32)s1`: 0.616%; for `CC(C)CN1C[C@@]23CN(C(=O)NCCc4ccc(F)cc4)C[C@@H](C[C@@H]2S1(=O)=O)O3`: 3.62%.
